# Compound activity: PubChem, The Scripps Research Institute Molecular Screening Center
# Only some compounds are listed: those with a hit (about 2.9% of all), similar ones and a draw of the others.
# PAFAH1B2 FP inh – inhibitors of human PAFAH1B2. recombinant PAFAH1B2, FP-rhodamine activity probe, fluorescence polarization. inhibition, % at 3.39 µM. 1.2% of 340,000 active;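 active = inhibition above the mean of all tested compounds plus 3 SD, cut at about 24% in these data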;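 also: 0% = enzyme with DMSO and 100% = wells lacking PAFAH1B2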
# LYPLA2 inh – blocks human lysophospholipase 2, a PME1 counter-screen; O95372; recombinant LYPLA2, FP-Rh probe fluorescence polarization; inhibition, % at 5.9 µM; 0.38% of 320,000 active; AID 2177;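 active = inhibition above the screen-wide mean plus 3 SD, limit set per campaign, cut at about 26% in these data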;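 also: 0% = LYPLA2 with DMSO and 100% = wells lacking LYPLA2 enzyme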
# Target sequence (O95372 whole entry, looked up): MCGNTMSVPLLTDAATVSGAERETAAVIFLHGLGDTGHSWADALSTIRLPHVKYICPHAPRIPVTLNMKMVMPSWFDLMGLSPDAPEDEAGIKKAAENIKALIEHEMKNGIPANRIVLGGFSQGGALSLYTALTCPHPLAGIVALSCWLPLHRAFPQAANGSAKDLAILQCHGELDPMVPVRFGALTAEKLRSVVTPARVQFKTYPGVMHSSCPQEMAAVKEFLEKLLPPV
# pPAFAH inh – pPAFAH (human) enzyme inhibition; Q13093; recombinant pPAFAH, FP-rhodamine probe fluorescence polarization; inhibition, % at 3.39 µM; 1.5% of 330,000 active;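 active = inhibition above the mean inhibition across the screen plus 3 SD, cut at about 25% in these data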;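 also: inhibitors block binding of the rhodamine activity-based probe so polarization drops; 0% = enzyme with DMSO and 100% = wells lacking pPAFAH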
# PAFAH2 inh – inhibitors of human PAFAH2 | recombinant PAFAH2, FP-rhodamine activity probe, fluorescence polarization | Q99487 | inhibition, % at 3.39 µM | 0.99% of 340,000 active;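 active = inhibition above the mean over all tested compounds plus 3 SD, cut at about 30% in these data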;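 also: inhibitors block probe labeling of enzyme so polarization drops; 0% = enzyme with DMSO and 100% = wells lacking PAFAH2 protein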
# PAFAH1B3 inh – blocks human PAF acetylhydrolase 1B catalytic subunit 3. 0.28% of 340,000 active. recombinant PAFAH1B3, FP-rhodamine probe, fluorescence polarization. inhibition, % at 3.39 µM. Q15102. AID 492972;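 active = inhibition above the screen-wide average of all tested compounds plus 3 SD, cut at about 25% in these data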;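 also: 0% = enzyme with DMSO only and 100% = wells lacking PAFAH1B3 protein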
# LYPLA1 inh – LYPLA1 (human) inhibition in PME1 counter-screen; inhibition, % at 5.9 µM; O75608; 0.16% of 320,000 active; AID 2174; recombinant LYPLA1, FP-Rh probe fluorescence polarization;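 active = inhibition above the mean of all tested compounds plus 3 SD, set per campaign, cut at about 14% in these data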;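 also: inhibitors block serine hydrolase probe labeling of LYPLA1 so polarization falls; 0% = enzyme with DMSO and 100% = wells lacking LYPLA1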
# Target sequence (O75608 whole entry, looked up): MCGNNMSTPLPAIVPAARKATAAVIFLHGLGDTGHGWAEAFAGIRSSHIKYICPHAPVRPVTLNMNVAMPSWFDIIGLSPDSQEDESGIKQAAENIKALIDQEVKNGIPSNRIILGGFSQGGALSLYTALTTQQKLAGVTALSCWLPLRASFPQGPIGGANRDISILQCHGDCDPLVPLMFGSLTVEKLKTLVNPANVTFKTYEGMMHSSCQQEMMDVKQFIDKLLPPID
# LYPLA2 confirm – LYPLA2 (human) inhibition, confirmation counter-screen | shares compounds with LYPLA2 inh | 72% of 1,100 active | recombinant LYPLA2, FP-Rh probe fluorescence polarization | inhibition, % at 5.9 µM;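 active = mean inhibition across replicates above the hit cutoff set in the primary screen, cut at about 26% in these data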;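 also: blocked labeling of the enzyme by serine hydrolase FP-Rh probe lowers polarization; 0% = enzyme with DMSO and 100% = wells lacking LYPLA2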
# LYPLA2 ABPP – blocks human acyl-protein thioesterase 2 in gel ABPP. shares compounds with LYPLA2 inh. rhLYPLA2 in mouse brain proteome, gel ABPP FP-Rh. inhibition, % at 20 µM. 30% of 150 active;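 active = inhibition of LYPLA2 enzyme probe labeling above about 50%, limit read from the data; inactive = inhibition below that limit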;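 also: loss of FP-Rh probe labeling of the LYPLA2 gel band measured as band density; 0% = DMSO only control band and 100% = blank gel background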
# Active calls of the source: *; x = no result shown.
SMILES,PAFAH1B2 FP inh,LYPLA2 inh,pPAFAH inh,PAFAH2 inh,PAFAH1B3 inh,LYPLA1 inh,LYPLA2 confirm,others
N#Cc1cnn2c3c(cnc12)C(=O)N1CCc2ccccc2C1C3 (stereo unspecified),3,42*,0,5,3,10,44*,
Cc1ccc(C(=O)OCC(=O)Nc2cccc(S(=O)(=O)N3CCOCC3)c2)o1,6,-3,-1,28,8,1,x,
CC1CCCN(C(=O)c2ccc(OC3CCN(CCc4ccccc4)CC3)cc2)C1 (stereo unspecified),4,41*,4,-6,0,1,33*,
Cc1ccc(S(=O)(=O)/N=C2/C=C(Sc3ncn[nH]3)C(=O)c3ccccc32)cc1,51*,47*,9,75*,48*,6,57*,
Cc1ccc(C(=O)Nc2ccc(N3CCN(C(=O)c4ccco4)CC3)cc2)c(Cl)c1,-1,42*,10,-6,-3,9,31*,
CN1CCN(C(=O)Nc2ccccc2CC[N+](=O)[O-])CC1,0,-2,8,8,5,1,x,
CCOc1ccc(NS(=O)(=O)c2ccc(NC(=O)c3ccccc3C(=O)O)cc2)cc1,6,7,23,3,4,2,x,
CCOc1ccccc1C(=O)NCC(=O)N1CCN(Cc2ccc3c(c2)OCO3)CC1,-2,62*,2,6,2,7,57*,LYPLA2 ABPP=39
CC(C)C(NS(=O)(=O)c1ccccc1F)C(=O)N1CCc2ccccc2C1 (stereo unspecified),3,2,1,2,1,0,x,
COc1ccc(NC(=O)C(NC(=O)CNC(C)=O)c2ccc(C)cc2)cc1 (stereo unspecified),1,4,2,-1,0,-1,x,
O=C(CSCc1ccccc1Cl)Nc1c[nH]c(=O)[nH]c1=O,1,39*,3,1,8,2,-3,
COc1ccc(CNC(=O)C2CCCN(S(=O)(=O)c3cccc4nsnc34)C2)cc1 (stereo unspecified),5,-4,5,5,9,-4,x,
CCC1(C)Cc2c(sc3nnn(CC(=O)Nc4ccccc4)c(=O)c23)CO1 (stereo unspecified),-1,39*,-9,-2,-5,-3,38*,
COc1ccc(NC(=S)NC(=O)/C=C/c2ccco2)c(OC)c1,-1,7,18,4,-4,2,x,
CCNC(=S)N1CCN(c2ccc([N+](=O)[O-])cc2)CC1,6,10,4,0,9,2,x,
Cc1ccc(OCC(=O)NC2CCCCCC2)cc1C,2,5,9,-4,5,1,x,
O=[N+]([O-])c1cc(-n2cnnn2)ccc1N1CCC(Cc2ccccc2)CC1,6,28*,28*,0,3,2,34*,
COc1ccc(CCNc2oc(-c3cccc4ccccc34)nc2P(=O)(OC)OC)cc1OC,0,4,3,-4,8,0,x,
COc1ccc(Nc2nc(-c3cccc([N+](=O)[O-])c3)nc3ccccc23)cc1,-8,37*,14,-6,9,5,1,
CCCOc1ccc(-c2c(=O)n(OCC(=O)OCC)c3ccccc3[n+]2[O-])cc1,2,27*,3,-3,7,1,72*,
CC(=O)c1cccc(S(=O)(=O)N2CCCC(c3nc4c(nnn4Cc4ccccc4Cl)c(=O)[nH]3)C2)c1 (stereo unspecified),-3,x,x,16,-4,x,x,
CCS(=O)(=O)N1CCCC(C(=O)Oc2ccc(Br)cc2)C1 (stereo unspecified),14,-5,-6,-4,13,-6,x,
CCC1CCC(c2nnc(-c3ccc([N+](=O)[O-])cc3)o2)CC1 (stereo unspecified),10,49*,5,5,4,6,51*,LYPLA2 ABPP=23
CC1CCCN(C(=O)C2CCN(C(=O)Nc3ccccc3)CC2)C1 (stereo unspecified),-1,-4,-2,3,7,-1,x,
COc1ccc(CCNC(=O)COc2ccc(-c3ccc(C)cc3)cc2)cc1OC,1,45*,14,-6,8,0,40*,
SMILES,PAFAH1B2 FP inh,LYPLA2 inh,pPAFAH inh,PAFAH2 inh,PAFAH1B3 inh,LYPLA1 inh,LYPLA2 confirm,others
NC(=O)C1CCN(C2=C(Cl)C(=O)c3ccccc3C2=O)CC1,35*,42*,0,47*,43*,7,36*,
O=C1NC(=O)c2cc(Oc3ccc([N+](=O)[O-])cc3)ccc21,7,30*,3,4,5,1,36*,
Cc1ncc([N+](=O)[O-])n1CC(=O)Nc1ccc(F)c(Cl)c1,1,34*,5,-3,9,5,61*,LYPLA2 ABPP=49
CCCc1cc(=O)n2nc(N3CCC(C(=O)N4CCN(c5ccc(OC)cc5)CC4)CC3)sc2n1,4,51*,2,-1,1,-7,49*,
COc1ccc(-c2cc(C3CCN(C(=O)OC(C)(C)C)CC3)[nH]n2)cc1,-1,27*,5,6,-2,6,18,
C=CCC[C@H](Cc1ccc(F)cc1)C(=O)OC[C@@H](Cc1c[nH]c2ccccc12)NC(=O)[C@@H](CC=C)CC(=O)N[C@@H](CO)Cc1ccccc1,2,x,14,-3,-8,x,x,
COc1cccc(NC(=O)CN2C(=O)CSc3ccc(S(=O)(=O)N4CCCCC4)cc32)c1,-2,40*,5,-3,9,-2,38*,
CCCn1c(C)cc(C(=O)COc2ccc(C)nc2[N+](=O)[O-])c1C,3,30*,1,7,2,-4,21,
Cc1cccc(NC(=O)c2cccc(N3C(=O)C4CCC(C)CC4C3=O)c2)c1C (stereo unspecified),5,7,3,2,-4,-1,x,
O=C(Nc1ccc(Cl)c(Cl)c1)N1CCCCCC1,4,-1,-5,0,19,-1,x,
CCOC(=O)C1=C(C)NC2=C(C1c1ccc([N+](=O)[O-])cc1)S(=O)(=O)c1ccccc12 (stereo unspecified),-2,41*,2,-7,4,1,38*,
CNC(=O)NC(=O)C(C)OC(=O)c1c(C)noc1C (stereo unspecified),3,-5,-1,6,4,-3,x,
O=C(Nc1ncn[nH]1)c1ccccc1O,0,4,0,-3,4,0,x,
O=C(Nc1ccccc1)C(Cc1cccs1)c1nn[nH]n1 (stereo unspecified),1,6,5,-10,1,2,x,
Nc1cccc(Oc2ccc([N+](=O)[O-])cc2)c1,3,32*,8,1,2,3,35*,
OC(CNCC1(N2CCCCC2)CCCCC1)COc1ccc(Cl)cc1Cl (stereo unspecified),-2,7,3,2,1,4,x,
Cc1ncc([N+](=O)[O-])n1CC(=O)Nc1cccc(C(F)(F)F)c1,0,51*,1,-1,6,0,41*,
COc1ccc(C(=O)Nc2ncccc2C)cc1S(=O)(=O)N1CCCc2ccccc21,12,1,1,6,9,0,x,
